Data as given in PubChem BioAssay AID1159580 (chemical genetic matrix, 2015).
Screen size: about 5,500 compounds; about 2,000 (36%) were called active. Inconclusive results (about 18%) are left out. No stated cut-off is given here; in the data, active means normalized growth mostly below about 0.91 (no sharp cut-off); inconclusive means no clear call, values can overlap the other calls; inactive means mostly above about 0.92. This is one part of the list.

Experiment: chemical genetic growth profiling, strain panel (AID 1159580);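 further: tested at 20 µM; growth read once vehicle control cultures reached saturation at 30 °C; 1 = growth at the plate median or of vehicle wells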
Conditions: growth OD

Measured: normalized growth

COC(=O)COc1ccc(C(C)=O)cc1
inactive: S. cerevisiae deletion strains, locus YAL013W, strain DEP1, stronger effect = lower value 1.01 | S. cerevisiae deletion strains, locus YBR229C, strain ROT2, stronger effect = lower value 0.988 | S. cerevisiae deletion strains, locus YDL101C, strain DUN1, stronger effect = lower value 0.96 | S. cerevisiae deletion strains, locus YDR150W, strain NUM1, stronger effect = lower value 0.977 | S. cerevisiae deletion strains, locus YEL061C, strain CIN8, stronger effect = lower value 1.01 | S. cerevisiae deletion strains, locus YGR078C, strain PAC10, stronger effect = lower value 1 | S. cerevisiae deletion strains, locus YGR229C, strain SMI1, stronger effect = lower value 0.992 | S. cerevisiae deletion strains, locus YHR030C, strain SLT2, stronger effect = lower value 1.02 | S. cerevisiae deletion strains, locus YHR087W, strain rtc3, stronger effect = lower value 1 | S. cerevisiae deletion strains, locus YJR043C, strain POL32, stronger effect = lower value 1.01 | S. cerevisiae deletion strains, locus YJR075W, strain HOC1, stronger effect = lower value 0.984 | S. cerevisiae deletion strains, locus YLR039C, strain RIC1, stronger effect = lower value 0.974 | S. cerevisiae deletion strains, locus YLR058C, strain SHM2 (second series), stronger effect = lower value 1 | S. cerevisiae deletion strains, locus YLR085C, strain ARP6, stronger effect = lower value 1.01 | S. cerevisiae deletion strains, locus YLR262C, strain YPT6, stronger effect = lower value 0.975 | S. cerevisiae deletion strains, locus YML094W, strain GIM5, stronger effect = lower value 0.952 | S. cerevisiae deletion strains, locus YMR219W, strain ESC1, stronger effect = lower value 1.01 | S. cerevisiae deletion strains, locus YMR263W, strain SAP30, stronger effect = lower value 1 | S. cerevisiae deletion strains, locus YNL153C, strain GIM3, stronger effect = lower value 1 | S. cerevisiae deletion strains, locus YNL298W, strain CLA4 (second series), stronger effect = lower value 0.977 | S. cerevisiae deletion strains, locus YNL322C, strain KRE1, stronger effect = lower value 0.991 | S. cerevisiae deletion strains, locus YNR030W, strain Alg12, stronger effect = lower value 0.98 | S. cerevisiae deletion strains, locus YOL006C, strain TOP1, stronger effect = lower value 0.999 | S. cerevisiae deletion strains, locus YPL055C, strain LGE1, stronger effect = lower value 0.992 | S. cerevisiae deletion strains, locus YPL241C, strain CIN2, stronger effect = lower value 1.07 | S. cerevisiae deletion strains, locus YPR135W, strain CTF4, stronger effect = lower value 0.935 | S. cerevisiae strains, strain wild type, stronger effect = lower value 0.99
